Drawing on PubChem BioAssay, this text covers growth inhibition, inhibition and outcome for 20 compounds.

Values without a mark were called inactive. For some of these results: Measured potencies and affinities stand elsewhere. The source made the active and inactive calls. Unless noted, the rule behind the calls is not given here.

Experiment [1] is described as follows: antimalarial activity against Dd2 strain (AID 2302;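 active = growth inhibition above 50% at the single 2 µM test dose, taken to imply half-maximal potency below 2 µM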;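 note: 0% = DMSO untreated growth and 100% = chloroquine plus artemisinin killed control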). The note with it: P. falciparum Dd2 in RBCs, LDH growth readout, 72 h; at 2 µM; hits give high values.
Experiment [2] can be described thus: human hepatoma cell viability loss – ATP luminescence, cytotoxicity control for P. falciparum antimalarial project, primary screen (AID 2303;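 active = inhibition above 50%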;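 note: 0% = DMSO wells and 100% = digitonin-killed cells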). The note with it: HepG2 viability, 24-48 h, at 10 µM, hits give high values.
For experiment [3], the target named is L-lactate dehydrogenase (Plasmodium falciparum (isolate CDC / Honduras)) (UniProt Q27743). The experiment can be described thus: PfLDH activity inhibition – cell lysate, 3D7 strain, counter-screen for P. falciparum growth inhibition project (AID 2304).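 Note: 0% = vehicle and 100% = reference inhibitor.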 As to conditions: P. falciparum 3D7 crude extract, LDH APAD/NBT absorbance; at 2 µM; hits give high values. In general terms: Counterscreens check selectivity or assay interference.
L-lactate dehydrogenase (Plasmodium falciparum (isolate CDC / Honduras)), sequence (Q27743 whole entry, looked up): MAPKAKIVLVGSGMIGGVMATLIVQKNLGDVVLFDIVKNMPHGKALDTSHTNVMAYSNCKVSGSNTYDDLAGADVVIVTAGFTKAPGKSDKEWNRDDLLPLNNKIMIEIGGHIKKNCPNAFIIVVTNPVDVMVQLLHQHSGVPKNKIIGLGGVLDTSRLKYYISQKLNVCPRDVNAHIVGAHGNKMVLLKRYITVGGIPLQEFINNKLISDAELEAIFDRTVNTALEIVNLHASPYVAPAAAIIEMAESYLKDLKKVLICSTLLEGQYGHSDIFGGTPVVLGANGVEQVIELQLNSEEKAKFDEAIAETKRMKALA

Experiment [4] is described as follows: inhibition of 3D7 malaria parasite growth – strain 3D7 (AID 2306).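 Note: 0% = DMSO wells and 100% = chloroquine plus artemisinin control wells.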 The note with it: P. falciparum 3D7 erythrocytic growth, LDH absorbance, 72 h; at 2 µM; hits give high values.
In experiment [5] the target is Calcium-dependent protein kinase 1 (Plasmodium falciparum (isolate 3D7)) (UniProt P62344). The experiment in a line: PfCDPK1 kinase inhibitors, biochemical, TCAMS library (AID 1159585; cut-off not given, nearly all actives have IC50 up to about 0.98 µM;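 note: inhibitors leave more ATP so luminescence rises with inhibition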). As to conditions: recombinant PfCDPK1, Kinase-Glo ATP depletion luminescence. For orientation: Kinase-Glo measures the ATP left after a reaction by luminescence.
Calcium-dependent protein kinase 1 (Plasmodium falciparum (isolate 3D7)), sequence (P62344 whole entry, looked up): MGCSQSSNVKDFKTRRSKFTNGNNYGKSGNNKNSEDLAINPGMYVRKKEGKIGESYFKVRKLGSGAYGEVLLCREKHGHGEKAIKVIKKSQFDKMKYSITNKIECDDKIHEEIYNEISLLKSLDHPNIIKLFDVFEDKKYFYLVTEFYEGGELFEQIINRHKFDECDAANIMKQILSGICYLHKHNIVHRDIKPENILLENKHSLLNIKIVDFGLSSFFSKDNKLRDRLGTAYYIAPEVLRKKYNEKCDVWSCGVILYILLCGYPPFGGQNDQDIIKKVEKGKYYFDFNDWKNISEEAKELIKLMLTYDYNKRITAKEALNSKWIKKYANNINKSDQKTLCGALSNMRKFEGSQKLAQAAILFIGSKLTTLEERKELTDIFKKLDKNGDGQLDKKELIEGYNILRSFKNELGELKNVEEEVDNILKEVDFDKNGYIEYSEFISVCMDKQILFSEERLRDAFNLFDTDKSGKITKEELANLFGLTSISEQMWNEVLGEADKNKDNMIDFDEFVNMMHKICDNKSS
Experiment [6] has as its target Plasmodium falciparum protein kinase 6 (PK6, PF3D7_1337100) (UniProt Q8IDW1). The experiment can be described thus: PfPK6 kinase inhibitors, biochemical, TCAMS library (AID 1159586). As to conditions: recombinant PfPK6, Kinase-Glo ATP depletion luminescence.
Experiment [7] has as its target Protein kinase 7 (PK7), Plasmodium falciparum 3D7 (PF3D7_0213400) (UniProt Q7YTF7). The experiment in a line: inhibition of Plasmodium PK7 catalytic activity – biochemical, TCAMS antimalarial set, Kinase-Glo luminescence (AID 1159587). The note with it: recombinant PfPK7, Kinase-Glo ATP depletion luminescence.
Experiment [8] deals with Calcium-dependent protein kinase 4 (Plasmodium falciparum (isolate 3D7)) (UniProt Q8IBS5). The experiment can be described thus: PfCDPK4 kinase inhibitors, biochemical, TCAMS library (AID 1159588; cut-off not given, nearly all actives have IC50 up to about 0.91 µM). The note with it: recombinant PfCDPK4, Kinase-Glo ATP depletion luminescence.
Calcium-dependent protein kinase 4 (Plasmodium falciparum (isolate 3D7)), sequence (Q8IBS5 whole entry, looked up): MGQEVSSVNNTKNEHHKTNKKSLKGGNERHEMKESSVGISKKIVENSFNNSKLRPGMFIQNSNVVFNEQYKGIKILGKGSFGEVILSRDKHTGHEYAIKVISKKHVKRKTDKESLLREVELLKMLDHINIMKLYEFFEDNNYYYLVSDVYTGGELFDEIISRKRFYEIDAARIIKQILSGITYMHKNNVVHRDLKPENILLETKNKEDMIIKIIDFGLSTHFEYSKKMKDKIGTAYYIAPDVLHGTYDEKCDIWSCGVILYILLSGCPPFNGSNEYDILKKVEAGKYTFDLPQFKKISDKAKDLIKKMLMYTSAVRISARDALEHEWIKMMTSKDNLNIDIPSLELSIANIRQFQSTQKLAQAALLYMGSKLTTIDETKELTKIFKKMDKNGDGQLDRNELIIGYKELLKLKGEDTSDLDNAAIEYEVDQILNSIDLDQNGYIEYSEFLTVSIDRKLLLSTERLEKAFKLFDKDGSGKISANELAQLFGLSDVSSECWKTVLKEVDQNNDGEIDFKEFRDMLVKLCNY

The term inhibition denotes the change of the read-out against control, counted positive when it falls.

Plasmodium falciparum protein kinase 6 (PK6, PF3D7_1337100), sequence (Q8IDW1 1-305): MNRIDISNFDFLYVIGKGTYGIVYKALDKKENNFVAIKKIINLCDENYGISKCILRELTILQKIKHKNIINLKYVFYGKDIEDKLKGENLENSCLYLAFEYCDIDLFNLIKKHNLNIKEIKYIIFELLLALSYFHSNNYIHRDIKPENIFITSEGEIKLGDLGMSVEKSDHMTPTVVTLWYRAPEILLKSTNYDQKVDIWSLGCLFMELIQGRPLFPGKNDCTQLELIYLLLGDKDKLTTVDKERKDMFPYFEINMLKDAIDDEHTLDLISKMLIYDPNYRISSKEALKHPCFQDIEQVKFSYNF
Protein kinase 7 (PK7), Plasmodium falciparum 3D7 (PF3D7_0213400), sequence (Q7YTF7 1-343): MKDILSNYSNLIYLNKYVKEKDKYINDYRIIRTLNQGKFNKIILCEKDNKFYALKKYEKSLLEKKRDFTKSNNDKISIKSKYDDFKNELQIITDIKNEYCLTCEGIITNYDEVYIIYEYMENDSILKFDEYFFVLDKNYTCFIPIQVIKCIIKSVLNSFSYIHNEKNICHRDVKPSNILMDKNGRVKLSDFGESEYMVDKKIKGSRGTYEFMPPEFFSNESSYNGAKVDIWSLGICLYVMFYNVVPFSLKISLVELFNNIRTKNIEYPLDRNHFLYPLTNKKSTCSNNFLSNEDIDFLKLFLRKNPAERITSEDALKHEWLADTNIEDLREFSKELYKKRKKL

As for `CCN1CCN(c2cc(C)c3cc(NC(=O)c4ccc([N+](=O)[O-])c(C)c4)ccc3n2)CC1`, the growth inhibition was 39% in experiment [1] and 92% (active) in experiment [4]. The figures for the inhibition in experiment [2] and in experiment [3] were 8% and -2%, respectively. Moreover, the outcome in experiment [5], in experiment [6], in experiment [7] and in experiment [8] was inactive.

`O=S(=O)(NCCN1CCCC1)c1ccc(-c2ccc(CNCc3ccccc3)cc2)cc1`: the growth inhibition was 28% in experiment [1] and 99% (active) in experiment [4]. Moreover, the results for the inhibition in experiment [2] and in experiment [3] were 47% and 5%, respectively. The result in experiment [5], in experiment [6], in experiment [7] and in experiment [8] was inactive.

`Cc1noc(C)c1C(=O)N1CCc2cc3nccc(N4CCN5CCC[C@H]5C4)c3cc21`: the growth inhibition is 9% in experiment [1] and 93% (active) in experiment [4]. The inhibition in experiment [2] was 7%; in experiment [3], -5%. In addition, the result in experiment [5], in experiment [6], in experiment [7] and in experiment [8] was inactive.

With `CC(CN1CCN(C)CC1)C(=O)Nc1cccc(-c2ccc(-c3nc4ccc(F)cc4[nH]3)cc2)c1` (stereo not given), the values for the growth inhibition in experiment [1] and in experiment [4] were 98% (active) and 101% (active), respectively. For the same compound, the inhibition in experiment [2] was 10%; in experiment [3] it was 1%. Besides, the result in experiment [5], in experiment [6], in experiment [7] and in experiment [8] was inactive.

Take `CN(C)CCOc1cc(NC(=O)Nc2ccc(Cl)cc2C(F)(F)F)ccc1I`: the growth inhibition in experiment [1] was 16%; in experiment [4], 96% (active). The inhibition in experiment [2] is -2%; in experiment [3] it was 5%. In addition, the outcome in experiment [5], in experiment [6], in experiment [7] and in experiment [8] was inactive.

For the compound `CCCCN(CCCC)CCNC(=O)c1ccc(-c2nc3ccc(Cl)cc3[nH]2)c(OCC)c1`, the growth inhibition is 80% (active) in experiment [1] and 101% (active) in experiment [4]. In addition, the inhibition in experiment [2] was 0%; in experiment [3], 9%. The outcome in experiment [5], in experiment [6], in experiment [7] and in experiment [8] was inactive.

In the case of `O=C(NCc1ccccc1)Nc1ccc(-c2cccc(-c3nc4ccc(C(F)(F)F)cc4[nH]3)c2)cc1`, the growth inhibition in experiment [1] is 23%; in experiment [4], 97% (active). Moreover, the values for the inhibition in experiment [2] and in experiment [3] were 56% (active) and -1%, respectively. The result in experiment [5], in experiment [6], in experiment [7] and in experiment [8] was inactive.

In the case of `COc1ccc(CN2CCC(CNCC(c3ccccc3)c3ccccc3)CC2)cc1`, the growth inhibition was 95% (active) in experiment [1] and 102% (active) in experiment [4]. Also, the inhibition in experiment [2] is 84% (active); in experiment [3], -4%. Besides, the result in experiment [5], in experiment [6], in experiment [7] and in experiment [8] was inactive.

`NC1CCN(Cc2cccc(-c3csc(-c4nc5ccccc5[nH]4)c3)c2)C1` (stereo not given): the values for the growth inhibition in experiment [1] and in experiment [4] were 10% and 99% (active), respectively. Besides, the inhibition was 10% in experiment [2] and 2% in experiment [3]. Moreover, the result in experiment [5], in experiment [6], in experiment [7] and in experiment [8] was inactive.

For the compound `COc1ccccc1-c1ccc(C(=O)NCC2CCCN(Cc3cccc(C(F)(F)F)c3)C2)s1` (stereo not given), the growth inhibition in experiment [1] was 37%; in experiment [4], 81% (active). Also, the results for the inhibition in experiment [2] and in experiment [3] were 18% and 3%, respectively. Further, the outcome in experiment [5], in experiment [6], in experiment [7] and in experiment [8] was inactive.

For the compound `Fc1ccc2nc(-c3ccc(-c4cccc(CN5CCN(c6ccncc6)CC5)c4)cc3)[nH]c2c1`, the growth inhibition in experiment [1] is 101% (active); in experiment [4] it was 100% (active). The figures for the inhibition in experiment [2] and in experiment [3] were 66% (active) and -3%, respectively. Further, the result in experiment [5], in experiment [6], in experiment [7] and in experiment [8] was inactive.

Consider `c1cc(CNC2Cc3ccc(-c4cccs4)cc3C2)cc(-n2ccnc2)c1` (stereo not given), for which the growth inhibition is 63% (active) in experiment [1] and 100% (active) in experiment [4]. The values for the inhibition in experiment [2] and in experiment [3] were 0% and -1%, respectively. In addition, the result in experiment [5], in experiment [6], in experiment [7] and in experiment [8] was inactive.

Regarding `COc1ccc(CCNCCCCCCNCCc2cccc([N+](=O)[O-])c2)cc1OC`, the growth inhibition in experiment [1] was -3%; in experiment [4], 93% (active). The inhibition in experiment [2] is 13%; in experiment [3] it was -6%. Further, the outcome in experiment [5], in experiment [6], in experiment [7] and in experiment [8] was inactive.

On to `COc1ccc(NC(=O)[C@H](CC(C)C)Nc2cc(C)nc(NCCc3cccs3)n2)cc1`, for which the figures for the growth inhibition in experiment [1] and in experiment [4] were 68% (active) and 100% (active), respectively. For the same compound, the inhibition in experiment [2] is 5%; in experiment [3], 4%. For the same compound, the result in experiment [5], in experiment [6], in experiment [7] and in experiment [8] was inactive.

Turning to `CC(C)c1ccc(-c2noc(SCC(=O)N(C)c3ccc(F)cc3)n2)cc1`, the growth inhibition in experiment [1] was 77% (active); in experiment [4] it was 84% (active). Besides, the inhibition in experiment [2] is 7%; in experiment [3], 3%. Also, the outcome in experiment [5], in experiment [6], in experiment [7] and in experiment [8] was inactive.

In the case of `CC1CCCCC1N(C)C1CCN(CCCNC(=O)C=Cc2cccc(C(F)(F)F)c2)CC1` (stereo not given), the growth inhibition is 17% in experiment [1] and 100% (active) in experiment [4]. The inhibition in experiment [2] was 47%; in experiment [3] it was -2%. Moreover, the result in experiment [5], in experiment [6], in experiment [7] and in experiment [8] was inactive.

On to `O=C(Nc1ccc(Cl)c(Cl)c1)N1CCC(CNCc2cccc([N+](=O)[O-])c2)CC1`, for which the values for the growth inhibition in experiment [1] and in experiment [4] were 6% and 98% (active), respectively. For the same compound, the inhibition in experiment [2] was 13%; in experiment [3], 2%. Besides, the result in experiment [5], in experiment [6], in experiment [7] and in experiment [8] was inactive.

As for `CCc1ccccc1OCCCON1C(N)=NC(N)=NC1(C)C`, the growth inhibition is 97% (active) in experiment [1] and 95% (active) in experiment [4]. For the same compound, the inhibition in experiment [2] was 77% (active); in experiment [3], -2%. For the same compound, the result in experiment [5], in experiment [6], in experiment [7] and in experiment [8] was inactive.

Consider `Fc1ccc2nc(-c3ccc(-c4ccc(CNCc5ccccc5)cc4)cc3)[nH]c2c1`, for which the growth inhibition in experiment [1] is 94% (active); in experiment [4], 101% (active). For the same compound, the results for the inhibition in experiment [2] and in experiment [3] were 35% and -4%, respectively. In addition, the outcome in experiment [5], in experiment [6], in experiment [7] and in experiment [8] was inactive.

Turning to `CC(C)(C)c1ccc(CNC(=O)c2cc(CNC3CCC(N)CC3)ccc2O)cc1` (stereo not given), the values for the growth inhibition in experiment [1] and in experiment [4] were 1% and 94% (active), respectively. In addition, the inhibition in experiment [2] is 1%; in experiment [3] it was 0%. The result in experiment [5], in experiment [6], in experiment [7] and in experiment [8] was inactive.
